HT1080-NT tox: qHTS for induction of synthetic lethality in tumor cells producing 2HG: qHTS for the HT-1080-NT fibrosarcoma cell line; HT-1080-NT fibrosarcoma viability, CellTiter-Glo ATP luminescence, 48 h; Potency, µM (doses to about 46.1 µM), for inactives: top-dose activity, negative = less viability, usual class: cytotoxic; actives 1.6% (n = 360,000); AID 686970, 2013;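 also: NT is the 2HG producing partner of a matched IDH1 knockdown line; 0% = DMSO-treated cells and -100% = media-only wells without cells; nearly all actives have a fitted effect of over 55% in size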
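HT-1080-NT fibrosarcoma cells (2HG-overproducing), 750 cells/well in RPMI with 5% FBS, dosed after 2 h and incubated 48 h at 37C. CellTiter-Glo luminescence normalized to DMSO and no-cell wells; concentration-response curves fitted and classed.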
DT40 TDP1 no CPT: qHTS for Inhibitors of human tyrosyl-DNA phosphodiesterase 1 (TDP1): qHTS in cells in absence of CPT; DT40 Tdp1-/- hTDP1 cells, no CPT, ATP luminescence, 48 h; Potency, µM (titrated, usually from 46.2 µM), inactives show top-dose activity change, negative = growth inhibition, usual class: inhibitors; actives 15% (n = 420,000); AID 686978, 2013; also: % is scaled to controls: 0 for no effect and ±100 for the full control effect; nearly all actives have a fitted effect of over 55% in size
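Chicken DT40 Tdp1-/- cells complemented with human TDP1, screened without camptothecin (DMSO vehicle only), 400 cells/well. Compounds pin-transferred, cells incubated at 37 °C for at least 48 hr. Growth read as ATP-dependent luminescence (CellTiter-Glo, 30 min at RT).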
TGFb inhibitor: qHTS for Inhibitors of TGF-b. HepG2 CAGA-GFP TGF-b/SMAD3 reporter, GFP fluorescence, 18 h; TGF-beta stimulated, 500 pg/mL final. Potency, µM (doses to about 46.1 µM), inactives show top-dose activity, negative = inhibition, hits mostly inhibitors. actives 1.2% (n = 410,000); also: % is scaled to controls: 0 for no effect and ±100 for the full control effect; nearly all actives have a fitted effect of over 65% in size
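Inhibition was scored as loss of TGF-beta-induced (500 pg/mL final, 18 hours, 37 degrees C) GFP in HEPG2 cells carrying a CAGA-GFP reporter, in DMEM with 1% FBS. Well GFP was summed per cell; Activity was normalised to unstimulated and stimulated DMSO wells, then concentration-response fitting.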
HT1080 IDH1KD tx: qHTS for induction of synthetic lethality in tumor cells producing 2HG: qHTS for the HT-1080-IDH1KD cell line; HT-1080 IDH1 knockdown viability, ATP luminescence, 48 h; Potency, µM (doses to about 46.1 µM), for the others: at the top dose activity, negative = toxicity, most hits filed as cytotoxic; actives 2% (n = 360,000);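 also: 0% = DMSO wells and -100% = cell-free medium wells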
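Using the IDH1-knockdown HT-1080 line run in the same batch and compound series as the NT line, viability after 48 h at 37 °C was determined by CellTiter-Glo luminescence and expressed as % activity.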
HepG2 viability: qHTS for Inhibitors of TGF-b: Cytotox Counterscreen; HepG2 CAGA-GFP viability, ATP luminescence, 18 h; Potency, µM (highest dose often 46.1 µM), for the others: at the top dose activity change, negative = cytotoxicity, actives largely listed as cytotoxic; actives 0.76% (n = 410,000); AID 588856, 2011
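HepG2 CAGA-GFP cells (1000/well, DMEM with 1% FBS) received compound, then TGF-beta at 500 pg/mL final, and were incubated 18 hours at 37 degrees C. Viability was read by CellTiter-Glo luminescence. Media-only wells were set as complete cell-killing and DMSO as no toxicity.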
DT40 TDP1 CPT: qHTS for Inhibitors of human tyrosyl-DNA phosphodiesterase 1 (TDP1): qHTS in cells in presence of CPT | Potency, µM (titrated, usually from 46.2 µM), for inactives: top-dose activity change, negative = growth inhibition, hits mostly inhibitors | chicken DT40 Tdp1-/-;hTDP1 cells + 20 nM CPT, ATP luminescence, 48 h | AID 686979, 2013 | actives 12% (n = 420,000); also: % is scaled to controls: 0 for no effect and ±100 for the full control effect; nearly all actives have a fitted effect of over 55% in size
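Chicken DT40 Tdp1-/- cells complemented with human TDP1, 400 cells/well, exposed to compounds plus 20 nM camptothecin for at least 48 h at 37 C; viability read as ATP content by CellTiter-Glo luminescence.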
* hit, by the source's call; ? = inconclusive; nt = no result shown; [ ] = remark or other dose. Only some compounds are listed: those with a hit (about 17% of all), similar ones and a draw of the others. Calls follow the shape of the dose curve; as a rule, active = well fitted curve in the direction sought with a large enough effect; inconclusive = small, poorly fitted or top-dose-only effect, or another doubt; inactive = no such curve, though single readings can be large; an effect the other way counts as inactive or inconclusive. Potency is read from the fitted curve at half-maximal effect.

SMILES	HT1080-NT tox	DT40 TDP1 no CPT	TGFb inhibitor	HT1080 IDH1KD tx	HepG2 viability	DT40 TDP1 CPT
Cc1noc(C)c1C(=O)N1CCC2(CCCN(C(c3ccccc3)c3ccccc3)C2)CC1	nt	23.1µM*	nt	nt	nt	?
CCCCCNC(=O)C1C(=O)Nc2ccccc2C(=O)N1c1ccc(OC)cc1 (stereo not drawn)	4.9%	?	nt	-18.6%	nt	?
COc1ccc(S(=O)(=O)N2CCN(c3ccc(F)cc3)CC2)cc1C(=O)N1CCCC1	2.2%	?	-15.3%	-2.6%	-10.3%	-18.0%
CC1(C)O[C@@H]1COc1c2ccoc2cc2oc(=O)ccc12	2.8%	18.4µM*	-1.2%	4.0%	10.1%	11.6µM*
COc1cc2c(cc1[N+](=O)[O-])-c1ccc([N+](=O)[O-])cc1C2=NNC(N)=S	2.1%	7.31µM*	5.1%	-0.4%	28.3%	?
O=C(Nc1cccc(Cl)c1)C1CCCN(C2=NS(=O)(=O)c3ccccc32)C1 (stereo not drawn)	1.8%	?	5.2%	-1.3%	34.6%	-21.6%
CCN(C1CCCCC1)S(=O)(=O)CCNC(=O)c1ccccc1	8.2%	?	-10.3%	14.8%	3.6%	-5.6%
COc1ccc(C2CC(c3cccs3)=NN2C(=O)CSc2nc(=O)n3ccc(C)cc3n2)cc1 (stereo not drawn)	-9.0%	5.8µM*	0.0%	-21.9%	-23.9%	?
CCC(=O)Nc1ccc2nc(SCc3ccccc3)sc2c1	nt	13µM*	nt	nt	-17.8%	?
COc1ccc(N(C(=O)/C=C\C(=O)Nc2ccc(C)cc2)C(C(=O)NCc2ccco2)c2ccc(C)cc2)cc1 (stereo not drawn)	nt	4.11µM*	-20.4%	nt	-34.3%	6.51µM*
COc1ccccc1N1CCN(S(=O)(=O)CCNC(=O)c2ccco2)CC1	2.1%	-1.2%	0.0%	5.2%	-10.0%	3.5%
O=C(COC(=O)c1ccc(C(F)(F)F)cc1)Nc1cccc(S(=O)(=O)N2CCCCC2)c1	-1.1%[9.24 µM]	0.3%	-0.3%	-1.6%	-3.8%	-19.5%
COc1ccccc1OCCNC(=O)c1ccccc1C	-11.7%	-8.3%	-10.5%	-20.4%	-3.7%	-14.6%
COc1ccccc1N1CCN(C(=O)c2ccc(Cl)c(S(=O)(=O)NCc3ccco3)c2)CC1	8.91µM*	5.01µM*	-7.2%	7.08µM*	-13.7%	5.62µM*
COc1cccc(CNCCSc2nnnn2C)c1OCc1ccc(F)cc1	nt	20.6µM*	-25.7%	nt	-34.8%	?
Cc1cccc(C)c1NC(=O)CNC(=O)c1ccccc1	17.9%	0.2%	-3.3%	5.3%	-1.9%	11.5%
CC(C)N1CCc2c(sc(NC(=O)c3ccc(S(=O)(=O)N4CCCCC4C)cc3)c2C(N)=O)C1 (stereo not drawn)	-27.5%	?	-4.0%	?	-41.4%	?
c1ccc(N(c2ccccc2)c2nc(N3CCCC3)nc(-n3ccnc3)n2)cc1	?	25.9µM*	-5.9%	?	8.1%	?
[N-]=[N+]=NC[C@H](Cc1ccccc1)N1CC[C@@H](O)CCC1=O	14.0%	-3.8%	0.4%	15.4%	-1.4%	1.9%
Cc1ccc(Nc2nc(N)nc(CN3CCN(Cc4ccc5c(c4)OCO5)CC3)n2)cc1C	?	18.4µM*	-23.4%	?	-13.5%	?
COC(=O)c1c(NC(C)=O)c2c3c(sc2n1Cc1cc(C)ccc1C)CCCC3	nt	-55.7%	0.6%	nt	-19.2%	-17.7%
O=C(NCCc1ccccc1)C1CCCN1C(=O)Nc1ccc(F)cc1 (stereo not drawn)	12.4%	14.6µM*	?	6.5%	0.7%	?
C/C(=N\NC(=S)Nc1c(C)cccc1C)c1ccc(O)cc1	-3.2%	?	?	-1.9%	-20.3%	16.4µM*
CC(C)CCNC(=O)Cc1csc(-c2ccccc2)n1	22.6%	-15.9%	-1.7%	-1.4%	-36.4%	-12.3%
COc1cccc(CNC(=O)c2c(C)nn(-c3cccc(C)c3)c2-n2cccc2)c1	nt	14.6µM*	0.0%	nt	-27.6%	?
SMILES	HT1080-NT tox	DT40 TDP1 no CPT	TGFb inhibitor	HT1080 IDH1KD tx	HepG2 viability	DT40 TDP1 CPT
CCc1nc2c(OCC3COc4ccccc4O3)cccn2c1N(C)C(=O)c1cccs1 (stereo not drawn)	-12.9%	?	2.5%	14.9%	-15.1%	?
CCc1nnc(NS(=O)(=O)c2ccc(N3C(=O)c4ccccc4C3=O)cc2)s1	2.8%	-12.3%	-6.1%	18.6%	-6.6%	12.5%
CC(=O)c1ccc(F)c(-c2cc(C)cc3c2OC(CNC(=O)C(C)n2nc(C)cc2C)C3)c1 (stereo not drawn)	nt	-20.5%	nt	nt	nt	0.3%[9.04 µM]
CCc1cccc(CC)c1NC(=O)COC(=O)c1ccccc1-c1nc2ccccc2s1	-10.0%	16.4µM*	?	-17.1%	-21.4%	20.6µM*
COc1ccc2nc(-n3c(O)c(C4=c5ccccc5=NC4=O)[nH]c3=S)sc2c1	-23.0%	23.1µM*	-15.9%	-23.7%	-23.9%	?
COc1ccc(/C=C/C(=O)c2cccs2)c(OC)c1	nt	2.37µM*	nt	nt	nt	1.06µM*
O=C(Nc1ccc(NC(=O)c2ccccc2F)cc1)c1cccs1	3.1%	?	-4.5%	0.8%	-10.3%	-8.3%
COc1ccc(-c2csc3ncnc(N4CCN(c5cccc(C)c5C)CC4)c23)cc1	-0.9%	?	2.4%	?	7.6%	14.6µM*
